Results reported in PubChem BioAssay (NCATS).
Results filed as inconclusive are left out. The source made the active and inactive calls. Calls come from the whole dose curve; as a rule, active = well fitted curve in the direction sought with a large enough effect; inconclusive = small, poorly fitted or top-dose-only effect, or another doubt; inactive = no such curve, though single readings can be large or run the other way.

Test: qHTS Assay for Identifying Gametocytocidal Compounds (AID 743244);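 note: actives lower the fluorescent signal which means gametocytes are killed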
Details: P. falciparum 3D7 stage III-V gametocytes, alamarBlue, 72 h; max response: active compounds read low
In short: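 Using 20,000 stage III–V 3D7 gametocytes per well, compounds were incubated 72 h under 37 °C/5% CO2. Viability was then assessed by 24 h alamarBlue reduction, measured fluorometrically at 525/598 nm.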
% is set by controls: 0 for no effect and ±100 for the full control effect.

| SMILES | max response |
| --- | --- |
| c1ccc2cc(C3=NCCN3)ccc2c1 | 5.29% (inactive) |
| CC(C)(C)NCC(O)c1ccc(O)c(CO)n1 (stereo not drawn) | 6.55% (inactive) |
| CN1C(=O)C[C@@H](C(=O)N[C@@H](Cc2cnc[nH]2)C(=O)N2CCC[C@H]2C(N)=O)NC1=O | 5.88% (inactive) |
| COc1ccc(-c2noc(CC(=O)O)c2-c2ccc(OC)cc2)cc1 | 49.9% (inactive) |
| CC(C)CCC[C@@H](C)[C@H]1CC[C@H]2[C@@H]3CC[C@@H]4C[C@H](O)CC[C@]4(C)[C@H]3CC[C@]12C | -3.57% (inactive) |
| O=C(O)CCC/C=C\C[C@@H]1[C@@H](/C=C/[C@@H](O)COc2cccc(Cl)c2)[C@H](O)C[C@@H]1O | -3.1% (inactive) |
| O=C1NCCN1c1ncc([N+](=O)[O-])s1 | -6.09% (inactive) |
| Cc1c(O)c(=O)ccn1C | 2.04% (inactive) |
| O=C1/C(=C\c2cccs2)CCC/C1=C\c1cccs1 | 5.47% (inactive) |
| NCC[C@H](O)C(=O)N[C@@H]1C[C@H](N)[C@@H](O[C@H]2O[C@H](CN)[C@@H](O)[C@H](O)[C@H]2O)[C@H](O)[C@H]1O[C@H]1O[C@H](CO)[C@@H](O)[C@H](N)[C@H]1O | -2.69% (inactive) |
| O=[N+]([O-])O[C@@H]1CO[C@H]2[C@@H]1OC[C@@H]2O | 5.11% (inactive) |
| CCCC(=O)O | -0.429% (inactive) |
| NS(=O)(=O)c1cc2c(cc1Cl)NC(Cc1ccccc1)NS2(=O)=O (stereo not drawn) | 18.5% (inactive) |
| CC/C=C\C/C=C\C/C=C\C/C=C\C/C=C\CCCC(=O)O | -4.05% (inactive) |
| CCOC(=O)c1cc(-c2ccccc2)nc2ccc(C)cc12 | -3.36% (inactive) |
| O=C(O)Cc1cc(I)c(Oc2ccc(O)c(I)c2)c(I)c1 | 10.9% (inactive) |
| CC(CC=O)CCCC(C)(C)O (stereo not drawn) | 6.46% (inactive) |
| CC1CCCC(C)N1NC(=O)c1ccc(Cl)c(S(N)(=O)=O)c1 (stereo not drawn) | 7.73% (inactive) |
| OC[C@H]1OC([S-])[C@H](O)[C@@H](O)[C@@H]1O.[Au+] (stereo partly drawn) | -13.3% (inactive) |

| SMILES | max response |
| --- | --- |
| CC(C)C[C@@H](NC(=O)[C@@H](O)[C@H](N)Cc1ccccc1)C(=O)O | 1.84% (inactive) |
| C[C@@H]1O[C@@H](OC[C@H]2O[C@@H](Oc3c(-c4ccc(OCCO)c(OCCO)c4)oc4cc(OCCO)cc(O)c4c3=O)[C@H](O)[C@@H](O)[C@@H]2O)[C@H](O)[C@H](O)[C@H]1O | 6.8% (inactive) |
| CS(=O)(=O)c1ccc([C@@H](O)[C@@H](COC(=O)CN)NC(=O)C(Cl)Cl)cc1 | 0.65% (inactive) |
| F[Si-2](F)(F)(F)(F)F | 2.76% (inactive) |
| CC12CCC(C[N+](C)(CCC[N+](C)(C)C)C1)C2(C)C (stereo not drawn) | -4.18% (inactive) |
| CCCC1C(=O)N2C(N(C)C)=Nc3ccc(C)cc3N2C1=O (stereo not drawn) | 6.87% (inactive) |
| COC(=O)C(CN)c1c[nH]c2ccc(OC)cc12 (stereo not drawn) | -6.34% (inactive) |
| CCC(Cc1c(I)cc(I)c(O)c1I)C(=O)O (stereo not drawn) | 11.2% (inactive) |
| CC(/C=C/C=C(\C)C(=O)O[C@@H]1O[C@H](CO[C@@H]2O[C@H](CO)[C@@H](O)[C@H](O)[C@H]2O)[C@@H](O)[C@H](O)[C@H]1O)=C\C=C\C=C(C)\C=C\C=C(/C)C(=O)O[C@@H]1O[C@H](CO[C@@H]2O[C@H](CO)[C@@H](O)[C@H](O)[C@H]2O)[C@@H](O)[C@H](O)[C@H]1O | 5.1% (inactive) |
| O=C(OCc1ccccc1)c1cccnc1 | -1.85% (inactive) |
| CCN(CC)CCOC[C@H]1O[C@@H](O)[C@H](OCCN(CC)CC)[C@@H](O)[C@@H]1O | 6.01% (inactive) |
| CCCCCCCCCc1ccc(OCCOCCO)cc1 | -0.96% (inactive) |
| C=C[C@]1(C)C[C@@H](OC(=O)CSCCN(CC)CC)[C@]2(C)[C@H](C)CC[C@]3(CCC(=O)[C@H]32)[C@@H](C)[C@@H]1O | -4.45% (inactive) |
| CCOC(=O)Cc1ccc(-c2ccccc2)cc1 | -12.4% (inactive) |
| CC1CC(O)CC(C)(C)C1 (stereo not drawn) | -5.15% (inactive) |
| Cc1ncc(C[n+]2csc(CCOP(=O)(O)O)c2C)c(N)n1 | -3.97% (inactive) |
| CCCCCCCCCCCCOCCCN | -2.81% (inactive) |
| CCCCC[C@H](O)/C=C/[C@H]1[C@H](O)CC(=O)[C@@H]1CCCCCCC(=O)O | -10.5% (inactive) |
| O=C1CC[C@@H](C(=O)N[C@H]2C[C@@H]2c2ccccc2)N1 | -4.02% (inactive) |
